From PubChem BioAssay (EPA / NIEHS)
Several values for one entry are separate records, joined by “and”; a condition that tells them apart may be missing. Identical values can stand only once. Records with an inconclusive call do not appear. Activity calls are given as the source filed them. The calls were made as follows: active = hit-call score of the fitted dose curve at least 0.9, where 1 is the maximum; inconclusive = response in the unintended direction; inactive = score below 0.9.

Tests used:
[1] = molecular target: Luciferin 4-monooxygenase (Photinus pyralis) (UniProt P08659); experiment: CCTE_Simmons_QuantiLum_inhib_2: CCTE's Firefly Luciferase Inhibition Assay, Simmons Lab (AID 2283767);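 as to AC50: potency for inhibitors that lower luciferase luminescence relative to DMSO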
Method in brief: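 Eight-point titrations of each chemical, 5 nM–87.5 uM final in 0.5% DMSO, were run in three biological replicates against recombinant luciferase for 30 min at 37C. Bioluminescence signal loss, read on reagent injection, gave the inhibition endpoint.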

[2] = ACEA_AR_agonist_AUC_viability: ACEA Biosciences xCELLigence Real-Time Cell Analysis on Androgen Receptor Agonism for Viability (AID 2283775);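 as to AC50: viability read 80 hours after compound addition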
Method in brief: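 Viability endpoint from xCELLigence impedance in 22Rv1 prostate cells at 80 h. Eight-point series, 100 uM maximum final.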

[3] = ACEA_AR_antagonist_AUC_viability: ACEA Biosciences xCELLigence Real-Time Cell Analysis on Androgen Receptor Antagonism for Viability (AID 2283776);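 also: 22Rv1 human prostate cancer cells growing on impedance electrode plates; area under impedance growth curve at 80 h after dosing as viability; hits lower the growth signal relative to DMSO meaning cytotoxicity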
Method in brief: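 22Rv1 prostate cells, continuous dosing up to 100 uM final (0.5% DMSO max), duplicate plates. Growth measured by impedance; AUC at 80 h, loss of signal vs DMSO.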

[4] = ACEA_ER_AUC_viability: ACEA Biosciences xCELLigence Real-Time Cell Analysis on Estrogen Receptor Agonism for Viability (AID 2283782);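 also: hit means loss of impedance signal meaning reduced cell growth or viability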
Method in brief: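 Viability endpoint: reduced impedance area under the curve relative to DMSO, recorded by real-time electrode sensing over ~80 h of continuous exposure. Duplicate plates of T47D in hormone-depleted medium; eight concentrations, 1:4 dilutions, 100 uM maximum.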

[5] = molecular target: AR (gene 367) (UniProt P10275); experiment: ACEA_AR_agonist_80hr: ACEA Biosciences xCELLigence Real-Time Cell Analysis on Androgen Receptor Agonism for Proliferation (AID 2283783);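 also: hits increase impedance growth signal above DMSO baseline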
Method in brief: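 Eight concentrations, 1:4 serial dilution from a 100 uM final top, in biological duplicate. Impedance-based real-time growth of 22Rv1 cells after overnight baseline, recorded hourly and read at 80 hours. Controls: testosterone, MG132, assay media.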

[6] = STM_H9_NormalizedViability: Cytotoxicity Assessment at 120 hours in the Stemina devTOX quickPredict H9 human embryonic stem cell (hESC)-based Assay (AID 2283784)
Method in brief: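 Here, H9 cells received test compound with daily medium renewal. Each plate included methotrexate references (1uM, 5 nM), 0.1% DMSO and media blanks; CellTiter-Fluor RFU was normalized to DMSO.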

[7] = molecular target: AR (gene 367) (UniProt P10275); experiment: ACEA_AR_antagonist_80hr: ACEA Biosciences xCELLigence Real-Time Cell Analysis on Androgen Receptor Antagonism for Proliferation (AID 2283787);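 also: 22Rv1 human prostate cancer cells with growth followed by electrical impedance; hits lower the impedance growth signal relative to DMSO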
Method in brief: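 Impedance-based real-time growth of 22Rv1 prostate cells, read 80 h after dosing. Eight concentrations, 1:4 series, top 100 uM final (0.5% DMSO), n = 2; signal decrease scored against DMSO.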

[8] = ArunA_Migration_hNC: ArunA Biomedical's Oris Neural Crest (hNC) Cell Migration Assay (AID 2283755)
Method in brief: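 Calcein-AM fluorescence (ex494 nm/em 517 nm) in the stopper-defined detection zone quantifies migration of hNC cells after 72 h chemical exposure; 60,000 cells/well plated on Matrigel with LIF and bFGF, 16 h pre-incubation. DMSO baseline.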

[9] = ArunA_NOG_NucleusCount: ArunA Biomedical's Neurite Outgrowth (NOG) Assay for Nucleus Count (AID 2283756)
Method in brief: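 Viable neuron count, from Hoechst nuclei passing size and intensity gates, imaged at 20x on differentiated H9-derived human neurons. Exposure lasted 48 h from seeding; activity was scored relative to DMSO.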

[10] = ArunA_NOG_NeuriteLength: ArunA Biomedical's Neurite Outgrowth (NOG) Assay for Neurite Length (AID 2283757)
Method in brief: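 Total neurite length per neuron, from traced βIII-tubulin-labelled processes longer than 10 um on viable Hoechst-gated cells, was scored as decrease from DMSO. Cells were hESC (H9)-derived neurons given 48 h chemical exposure immediately after seeding.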

[11] = ArunA_NOG_NeuritesPerNeuron: ArunA Biomedical's Neurite Outgrowth (NOG) Assay for Neurites Per Neuron (AID 2283758)
Method in brief: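 Differentiated human H9-derived neurons exposed to chemicals for 48 h from seeding, then stained with Hoechst and βIII-tubulin/DyLight 488. Automated imaging counted neurites (processes >10 um) per valid neuron; loss of signal versus DMSO scored.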

[12] = ArunA_NOG_BranchPointsPerNeurite: ArunA Biomedical's Neurite Outgrowth (NOG) Assay for Branch Points Per Neurite (AID 2283759)
Method in brief: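 Automated image analysis traced neurites (processes >10 um) from valid cell bodies after Hoechst and βIII-tubulin staining. hNN cells from H9 embryonic stem cells, 48 h exposure. Fitted bidirectionally against DMSO.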

Measured: AC50

Sequence of Luciferin 4-monooxygenase (Photinus pyralis) (P08659 whole entry, looked up): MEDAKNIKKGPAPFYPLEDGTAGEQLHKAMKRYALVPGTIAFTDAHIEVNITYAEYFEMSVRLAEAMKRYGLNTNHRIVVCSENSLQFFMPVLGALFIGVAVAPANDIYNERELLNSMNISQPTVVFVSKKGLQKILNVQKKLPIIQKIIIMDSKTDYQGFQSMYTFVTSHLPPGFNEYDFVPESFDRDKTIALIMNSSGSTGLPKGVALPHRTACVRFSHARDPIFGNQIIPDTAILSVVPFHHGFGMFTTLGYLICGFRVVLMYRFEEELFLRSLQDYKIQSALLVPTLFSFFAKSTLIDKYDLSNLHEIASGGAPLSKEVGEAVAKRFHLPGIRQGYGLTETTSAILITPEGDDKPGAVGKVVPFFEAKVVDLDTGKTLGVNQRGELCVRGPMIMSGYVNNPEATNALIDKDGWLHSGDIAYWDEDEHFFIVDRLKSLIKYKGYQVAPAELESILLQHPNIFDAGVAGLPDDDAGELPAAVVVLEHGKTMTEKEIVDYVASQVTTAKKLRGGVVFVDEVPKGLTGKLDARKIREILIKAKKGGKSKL
Sequence of AR (gene 367) (P10275 whole entry, looked up): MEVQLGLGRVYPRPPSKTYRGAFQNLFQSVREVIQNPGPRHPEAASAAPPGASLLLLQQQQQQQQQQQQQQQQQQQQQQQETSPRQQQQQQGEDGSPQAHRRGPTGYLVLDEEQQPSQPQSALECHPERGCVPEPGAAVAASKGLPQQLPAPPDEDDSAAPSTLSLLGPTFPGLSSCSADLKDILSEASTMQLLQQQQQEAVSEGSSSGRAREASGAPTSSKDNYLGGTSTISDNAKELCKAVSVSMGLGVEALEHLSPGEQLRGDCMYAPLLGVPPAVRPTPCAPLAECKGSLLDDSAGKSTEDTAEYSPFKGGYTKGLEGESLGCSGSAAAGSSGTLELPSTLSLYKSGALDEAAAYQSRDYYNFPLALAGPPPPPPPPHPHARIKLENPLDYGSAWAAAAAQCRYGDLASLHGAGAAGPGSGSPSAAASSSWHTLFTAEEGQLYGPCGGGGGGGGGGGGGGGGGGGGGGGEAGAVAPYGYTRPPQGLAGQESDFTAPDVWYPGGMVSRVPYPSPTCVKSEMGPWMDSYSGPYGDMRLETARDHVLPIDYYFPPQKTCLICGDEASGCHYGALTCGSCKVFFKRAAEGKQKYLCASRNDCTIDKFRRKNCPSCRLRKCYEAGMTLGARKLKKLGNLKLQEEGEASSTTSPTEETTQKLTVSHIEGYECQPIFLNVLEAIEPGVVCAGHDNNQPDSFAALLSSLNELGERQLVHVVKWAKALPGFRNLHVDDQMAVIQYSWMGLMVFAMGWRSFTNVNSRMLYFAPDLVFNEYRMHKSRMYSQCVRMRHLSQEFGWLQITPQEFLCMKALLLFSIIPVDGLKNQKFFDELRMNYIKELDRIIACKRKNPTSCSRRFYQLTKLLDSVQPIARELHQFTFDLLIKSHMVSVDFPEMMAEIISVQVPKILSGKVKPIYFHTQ

Nc1nc(=S)c2[nH]cnc2[nH]1
inactive: [5]
active: [1] 11.2 µM | [2] 0.655 µM | [3] 0.212 µM | [4] 0.237 µM | [6] 3.32 µM | [7] 0.198 µM

Cc1cc(Cc2ccc(N)c(C)c2)ccc1N
inactive: [1] | [2] | [3] | [6]

Cc1ccc(C(C)(C)C)c(O)c1
inactive: [1] | [2] | [3]
active: [4] 75.6 µM

CCCCCCCCCCCCCCOS(=O)(=O)O
active: [2] 68 µM | [3] 42.3 µM | [4] 74.5 µM
inactive: [1]

Oc1ccccc1O
active: [2] 18 µM | [3] 28.9 µM | [4] 90.5 µM
inactive: [1]

O=C1OC(c2ccc(O)cc2)(c2ccc(O)cc2)c2ccccc21
inactive: [9] | [1] | [5] | [6]
active: [8] 15.9 µM | [2] 21.1 µM | [3] 19.8 µM | [4] 92 µM | [7] 20.6 µM

O=C1c2c(O)cccc2Cc2cccc(O)c21
inactive: [1] | [3] | [4]

Cc1c(C)c2c(c(C)c1O)CCC(C)(COc1ccc(CC3SC(=O)NC3=O)cc1)O2 (stereo unspecified)
active: [2] 50 µM | [3] 50 µM | [4] 82.9 µM | [7] 55.8 µM
inactive: [1]

O=Cc1ccccc1C=O
inactive: [4]
active: [1] 53.8 µM | [2] 79.2 µM | [3] 78.7 µM | [7] 83 µM

Nc1nc(Cl)nc2c1ncn2[C@H]1C[C@H](O)[C@@H](CO)O1
active: [8] 120 nM and 32 nM | [9] 1.81 µM | [10] 1.74 µM | [11] 1.58 µM | [12] 3.41 µM | [2] 1.98 µM | [3] 1.45 µM | [4] 0.0619 µM | [6] 0.902 µM

Cc1ccc(-c2cc(C(F)(F)F)nn2-c2ccc(S(N)(=O)=O)cc2)cc1
active: [8] 78.7 µM | [9] 7.13 µM | [10] 12.9 µM | [11] 13.9 µM | [2] 17.7 µM | [3] 15.9 µM | [4] 90.7 µM | [7] 12.7 µM

CCCC(=O)O
inactive: [2] | [3]

c1ccc2occc2c1
inactive: [2] | [3]
